Measured values taken from PubChem BioAssay AID1159580 (chemical genetic matrix, 2015).
Hit rate of the full screen: of about 5,500 compounds, about 2,000 (36%) were called active. Roughly 18% stayed inconclusive and do not appear here. Rule as the data show it: active = normalized growth mostly below about 0.91 (no sharp cut-off); inconclusive = no clear call, values can overlap the other calls; inactive = mostly above about 0.92. This is one part of the list.

Assay: chemical genetic growth profiling, strain panel (AID 1159580);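 also: tested at 20 µM; growth read once vehicle control cultures reached saturation at 30 °C; 1 = growth at the plate median or of vehicle wells; lower values mean less growth of the strain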
Conditions: S. cerevisiae deletion strains, growth OD
[1] = locus YAL013W, strain DEP1, active compounds read low
[2] = locus YBR229C, strain ROT2, active compounds read low
[3] = locus YDL101C, strain DUN1, active compounds read low
[4] = locus YGR078C, strain PAC10, active compounds read low
[5] = locus YHR030C, strain SLT2, active compounds read low
[6] = locus YJL095W, strain BCK1, active compounds read low
[7] = locus YLR039C, strain RIC1, active compounds read low
[8] = locus YLR262C, strain YPT6, active compounds read low
[9] = locus YMR263W, strain SAP30, active compounds read low
[10] = locus YNL153C, strain GIM3, active compounds read low
[11] = locus YNL322C, strain KRE1, active compounds read low
[12] = locus YOR061W, strain CKA2, active compounds read low
[13] = locus YPL241C, strain CIN2, active compounds read low

Measured: normalized growth

CC1(C)OC(=O)C=CC2(C)C1CC(O)C1(C)C2CCC2(C)C(c3ccoc3)OC(=O)C3OC321 (stereo not given)
inactive: [1] 1.02 | locus YBR021W, strain FUR4, active compounds read low 0.971 | [2] 1.01 | locus YCL029C, strain bik1, active compounds read low 1.02 | locus YDL035C, strain GPR1, active compounds read low 1.01 | locus YDL074C, strain BRE1, active compounds read low 1.02 | [3] 1.01 | locus YDL134C, strain PPH21, active compounds read low 1.01 | locus YDL185W, strain tfp1, active compounds read low 1.02 | locus YDL192W, strain arf1, active compounds read low 1.01 | locus YDR101C, strain arx1, active compounds read low 0.998 | locus YDR162C, strain NBP2, active compounds read low 1.04 | locus YDR318W, strain mcm21, active compounds read low 1.01 | locus YDR388W, active compounds read low 1.02 | locus YDR502C, strain sam2, active compounds read low 1.04 | locus YER110C, active compounds read low 1.02 | locus YER155C, strain BEM2, active compounds read low 0.996 | locus YER167W, strain BCK2, active compounds read low 0.997 | locus YGL078C, strain dbp3, active compounds read low 1.01 | locus YGL086W, strain mad1, active compounds read low 1.01 | locus YGL248W, strain PDE1, active compounds read low 1.01 | [4] 1 | locus YGR135W, strain pre9, active compounds read low 1.04 | locus YGR252W, strain gcn5, active compounds read low 0.965 | [5] 1.01 | locus YHR079C, strain IRE1 (second series), active compounds read low 1.01 | locus YHR094C, strain hxt1, active compounds read low 1.02 | locus YHR129C, strain ARP1, active compounds read low 1 | locus YHR200W, strain rpn10, active compounds read low 1.01 | locus YIL066C, strain RNR3, active compounds read low 1.01 | locus YIL073C, strain SPO22, active compounds read low 1.03 | locus YIL125W, strain kgd1, active compounds read low 1.02 | locus YIR030C, strain dcg1, active compounds read low 1.01 | [6] 1.03 | locus YJL134W, strain LCB3, active compounds read low 1.01 | locus YJL168C, strain set2, active compounds read low 1.01 | locus YJL187C, strain SWE1 (second series), active compounds read low 1.01 | locus YKL009W, strain mrt4, active compounds read low 1.01 | locus YKL068W, active compounds read low 1.02 | locus YKL085W, strain MDH1 (second series), active compounds read low 1 | locus YKL085W, strain MDH1, active compounds read low 1 | locus YKR001C, strain vps1, active compounds read low 1.04 | [7] 1.05 | locus YLR058C, strain SHM2, active compounds read low 1.01 | locus YLR102C, strain apc9, active compounds read low 1.01 | [8] 1.09 | locus YLR268W, strain sec22, active compounds read low 1.02 | locus YLR330W, strain CHS5, active compounds read low 1.01 | locus YLR342W, strain FKS1 (second series), active compounds read low 0.995 | locus YLR371W, strain rom2, active compounds read low 0.997 | locus YLR418C, strain cdc73, active compounds read low 1.05 | locus YML016C, strain PPZ1, active compounds read low 1.01 | locus YML032C, strain rad52, active compounds read low 1.02 | locus YML124C, strain tub3, active compounds read low 1.01 | locus YMR078C, strain ctf18, active compounds read low 1 | locus YMR223W, strain ubp8, active compounds read low 1.01 | [9] 1.01 | locus YMR307W, strain GAS1, active compounds read low 1.06 | locus YNL067W, strain RPL9B, active compounds read low 1.02 | [10] 1.01 | locus YNL233W, strain BNI4, active compounds read low 1.01 | locus YNL250W, strain rad50, active compounds read low 1.01 | locus YNL271C, strain bni1, active compounds read low 1.01 | locus YNL298W, strain CLA4, active compounds read low 1.04 | locus YNL307C, strain MCK1, active compounds read low 1.02 | [11] 1 | locus YNR052C, strain pop2, active compounds read low 1.02 | locus YOL012C, strain htz1 0.873 | locus YOL147C, strain pex11, active compounds read low 1.01 | [12] 1.01 | locus YOR069W, strain VPS5, active compounds read low 1.01 | locus YOR136W, strain idh2, active compounds read low 1.02 | locus YOR144C, strain elg1, active compounds read low 1.01 | locus YOR184W, strain ser1, active compounds read low 0.995 | locus YOR316C, strain cot1, active compounds read low 1.02 | [13] 1.01 | locus YPR119W, strain clb2, active compounds read low 1 | locus YPR141C, strain kar3, active compounds read low 1.01 | locus YPR167C, strain met16, active compounds read low 1 | strain wtn01, active compounds read low 1.01

CC(=O)Nc1ccc(S(=O)(=O)Nc2ccccc2Oc2ccc(Cl)cc2Cl)cc1
inactive: locus YAR019C, strain CDC15, active compounds read low 0.998 | locus YBL105C, strain PKC1, active compounds read low 0.996 | locus YBR135W, strain CKS1, active compounds read low 0.993 | locus YBR136W, strain MEC1, active compounds read low 0.993 | locus YBR160W, strain CDC28, active compounds read low 0.996 | locus YDL017W, strain CDC7, active compounds read low 0.997 | locus YDL028C, strain MPS1, active compounds read low 0.995 | [3] 1 | locus YDL108W, strain KIN28, active compounds read low 0.999 | locus YDL132W, strain cdc53, active compounds read low 0.995 | locus YDL214C, strain PRR2, active compounds read low 0.984 | locus YDR052C, strain DBF4, active compounds read low 0.993 | locus YDR054C, strain cdc34, active compounds read low 0.986 | locus YDR226W, strain ADK1, active compounds read low 1 | locus YDR477W, strain SNF1, active compounds read low 0.983 | locus YER123W, strain YCK3, active compounds read low 1.02 | locus YER133W, strain GLC7, active compounds read low 0.991 | locus YFL009W, strain cdc4, active compounds read low 0.993 | locus YFL029C, strain CAK1, active compounds read low 0.985 | locus YFR003C, strain YPI1, active compounds read low 0.999 | locus YFR019W, strain FAB1, active compounds read low 0.993 | locus YFR028C, strain CDC14, active compounds read low 0.993 | locus YGR040W, strain KSS1, active compounds read low 0.986 | locus YGR052W, strain FMP48, active compounds read low 1.09 | locus YGR092W, strain DBF2, active compounds read low 1 | [5] 1 | locus YHR079C, strain IRE1, active compounds read low 1.01 | locus YHR082C, strain KSP1, active compounds read low 1.04 | locus YHR205W, strain SCH9, active compounds read low 0.987 | locus YIL147C, strain SLN1, active compounds read low 0.992 | [6] 1.03 | locus YJL128C, strain PBS2, active compounds read low 0.965 | locus YJL157C, strain FAR1, active compounds read low 0.992 | locus YJR016C, strain ILV3, active compounds read low 0.996 | locus YJR066W, strain TOR1 (second series), active compounds read low 0.97 | locus YJR066W, strain TOR1, active compounds read low 1.01 | locus YKL048C, strain ELM1, active compounds read low 0.986 | locus YKL067W, strain YNK1, active compounds read low 0.985 | locus YKL101W, strain HSL1, active compounds read low 0.98 | locus YKL193C, strain SDS22, active compounds read low 0.994 | locus YKL203C, strain TOR2, active compounds read low 1.04 | locus YLR113W, strain HOG1, active compounds read low 0.959 | locus YLR133W, strain CKI1, active compounds read low 0.98 | locus YLR403W, strain SFP1, active compounds read low 0.995 | locus YML070W, strain DAK1, active compounds read low 1.01 | locus YMR001C, strain CDC5, active compounds read low 0.999 | locus YMR205C, strain PFK2 (second series), active compounds read low 0.99 | locus YMR277W, strain FCP1, active compounds read low 0.995 | locus YNL006W, strain LST8, active compounds read low 0.999 | locus YNL020C, strain ARK1, active compounds read low 0.992 | locus YNL161W, strain CBK1, active compounds read low 0.995 | locus YNL183C, strain NPR1, active compounds read low 1.01 | locus YNL207W, strain RIO2, active compounds read low 0.995 | locus YNL222W, strain SSU72, active compounds read low 0.995 | locus YNL307C, strain MCK1 (second series), active compounds read low 1.01 | locus YOL078W, strain AVO1, active compounds read low 0.995 | locus YOL136C, strain PFK27, active compounds read low 1 | [12] 0.98 | locus YOR119C, strain RIO1, active compounds read low 0.994 | locus YOR231W, strain MKK1, active compounds read low 0.994 | locus YOR329C, strain SCD5, active compounds read low 0.999 | locus YPL031C, strain PHO85, active compounds read low 0.995 | locus YPL153C, strain RAD53, active compounds read low 0.994 | locus YPL204W, strain HRR25, active compounds read low 0.996 | locus YPL209C, strain IPL1, active compounds read low 0.998 | locus YPL256C, strain CLN2, active compounds read low 0.929 | locus YPR025C, strain CCL1, active compounds read low 0.996 | locus YPR106W, strain ISR1, active compounds read low 0.998 | locus YPR111W, strain DBF20, active compounds read low 0.99 | strain NNK1, active compounds read low 0.994 | strain TSCII, active compounds read low 0.999

Cc1ccc(NS(C)(=O)=O)cc1N=Cc1ccc(Cl)c(Cl)c1
inactive: [1] 0.989 | [2] 1 | [3] 0.965 | locus YDR150W, strain NUM1, active compounds read low 0.879 | locus YEL061C, strain CIN8, active compounds read low 1.02 | [4] 0.996 | locus YGR229C, strain SMI1, active compounds read low 1 | [5] 0.891 | locus YHR087W, strain rtc3, active compounds read low 1.03 | locus YJL187C, strain SWE1, active compounds read low 1.01 | locus YJR043C, strain POL32, active compounds read low 0.989 | locus YJR075W, strain HOC1, active compounds read low 0.965 | locus YKL190W, strain CNB1, active compounds read low 0.999 | [7] 0.984 | locus YLR058C, strain SHM2 (second series), active compounds read low 1.02 | locus YLR085C, strain ARP6, active compounds read low 1.01 | [8] 0.951 | locus YML094W, strain GIM5, active compounds read low 0.994 | locus YMR219W, strain ESC1, active compounds read low 1.01 | [9] 0.988 | locus YNL128W, strain TEP1, active compounds read low 0.976 | [10] 0.986 | locus YNL298W, strain CLA4 (second series), active compounds read low 0.866 | [11] 1 | locus YNR030W, strain Alg12, active compounds read low 0.983 | locus YOL006C, strain TOP1, active compounds read low 0.959 | locus YPL055C, strain LGE1, active compounds read low 0.991 | [13] 0.993 | locus YPR135W, strain CTF4, active compounds read low 0.706
